A short description of assay [1]: inhibitors of TNFa-induced NFkB p65 translocation, primary screen, imaging, HUVEC, MLSMR starter and 10KST1 sets (AID 438;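 active means inhibition above 20% together with a positive visual image hit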;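 further: compound added about 3h40 before a 20 min TNFalpha stimulation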;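 on inhibition: signal is the nuclear over cytoplasmic p65 intensity ratio per well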). The following applies: HUVEC TNFa-induced p65 nuclear translocation; cell count: measured here: nuclei count (cytotoxicity indicator), at 2.08 µM; inhibition: at 2 µM, stronger effect = higher value, 0% TNFa-plus-vehicle, 100% no-TNFa wells.
A short description of assay [2]: reduction of polyQ htt aggregates in cells – imaging, exon1htt(103Q)mCFP cells, high-content imaging, primary screen (AID 483;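 active means visual image review flags a hit and inhibition of aggregation exceeds 20%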;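 further: compound exposure lasted 3 days before fixation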;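 on nuclei count: percent of the per-plate median nuclei count of sample wells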). The following applies: exon1htt(103Q)mCFP cell line, aggregate imaging, at 2 µM; inhibition of aggregation: stronger effect = higher value; nuclei count: measured here: cell count, toxicity.
Assay [3] in a line: endothelial E-selectin expression blockers – imaging, HUVEC, immunofluorescence, MLSMR starter and 10KST1 sets, primary screen (AID 487;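 active means visually confirmed hit in the image check and inhibition above 20%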;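 on inhibition: signal is fraction of cell area covered by stained E-selectin grains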;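 on nuclei count: 100% = median nuclei count of all wells on the same plate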). The settings on record: HUVEC TNFalpha-induced E-selectin immunofluorescence imaging, at 2 µM; inhibition: stronger effect = higher value; nuclei count: measured here: cell number, toxicity.
Assay [4] in a line: Primary imaging screen for DUSP6 inhibitors that restore phospho-Erk in transfected HeLa cells, chemical complementation (AID 609).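 On inhibition: phospho-Erk level distribution per well compared with pooled transfected vehicle control wells.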 The settings on record: HeLa MKP-3 transfected, phospho-Erk imaging KS statistic, at 10 µM, cells stimulated with TPA for 15 min.
The target of assay [5] is Dual specificity protein phosphatase 6 (Homo sapiens) (UniProt Q16828). The description is as above. The settings on record: HeLa MKP-3 transfected, phospho-Erk imaging KS statistic; at 10 µM; stronger effect = higher value; cells stimulated with TPA for 15 min.
Dual specificity protein phosphatase 6 (Homo sapiens), sequence (Q16828 whole entry, looked up): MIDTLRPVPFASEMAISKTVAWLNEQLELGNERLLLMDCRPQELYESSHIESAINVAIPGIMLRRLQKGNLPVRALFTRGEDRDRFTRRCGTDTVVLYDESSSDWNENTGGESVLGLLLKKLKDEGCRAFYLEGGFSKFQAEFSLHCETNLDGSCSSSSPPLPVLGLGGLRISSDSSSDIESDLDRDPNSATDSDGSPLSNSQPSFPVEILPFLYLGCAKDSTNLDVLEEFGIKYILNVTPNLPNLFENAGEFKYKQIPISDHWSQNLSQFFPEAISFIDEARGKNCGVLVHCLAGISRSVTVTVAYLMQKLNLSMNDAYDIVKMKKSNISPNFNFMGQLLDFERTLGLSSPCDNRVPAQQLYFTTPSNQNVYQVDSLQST
Assay [6] addresses Voltage-gated potassium channel subunit beta-2 (Rattus norvegicus) (UniProt P62483). In words: inhibitors of rat Kvbeta2 reductase activity – biochemical, NADPH fluorescence, primary screen (AID 622;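 active means fluorescence slope higher than the sample average by over 3 SD, cut at about -0.22 in these data, passing the limit was not always enough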;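 further: slope of raw intensity against log time taken from 70 to 1610 s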). The following applies: recombinant KvBeta, 4-cyanobenzaldehyde reduction, at 10 µM, stronger effect = higher value.
The target is the same in assay [7]. In words: enhancers of rat Kvbeta2 NADPH turnover – biochemical, NADPH fluorescence, primary screen (AID 623;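 active means NADPH fluorescence slope more negative than the mean of all samples by about 3 SD, 99.7% confidence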;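 further: fluorescence intensity change per second fitted from 20 to 320 s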). The following applies: Recombinant KvBeta, NADPH fluorescence decrease slope, 10 min; at 10 µM; stronger effect = lower value.
Assay [8] concerns the target Alpha-2C adrenergic receptor (Homo sapiens) (UniProt P18825). As to the kind of experiment: compounds altering alpha2C-coupled GIRK flux – cell-based, HEK293 alpha2C/GIRK1/2, thallium flux, primary screen (AID 624;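 active means fluorescence slope after compound addition differing from the mean of all screened samples at 99.7% confidence, in either direction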;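 further: slope of fluorescence ratio to pre-addition baseline per second over 15 to 24 s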). The settings on record: thallium flux BTC fluorescence, at 10 µM, actives lie on both sides.
The nature of assay [9]: inhibitors of larval lipid processing in zebrafish, primary screen, whole organism, PED6 fluorescence, gall bladder and intestine (AID 686;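 active means a full or partial loss of lipid-probe fluorescence in the fish gall bladder, intestine or both, judged by eye; inactive means no fluorescence loss, or compound toxic to the fish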;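 further: larvae 5 to 7 days old with five fish per well; signal comes from phospholipase A2 cleavage of quenched PED6 carried via bile; overnight exposure to compound and PED6 before scoring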). The following applies: Zebrafish larvae PED6 lipid processing, fluorescence scoring; screened at 20 µM (by protocol).
A short description of assay [10]: loss of swimming-algae plug formation – whole organism, Chlamydomonas reinhardtii, WT vs cilia-less mutant, absorbance, 96-well, primary screen (AID 463189;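 active means inhibition at or above 50% relative to wild type and mutant plate controls; inactive means inhibition below 50%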;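 further: 0% = wild type cc124 cells in DMSO and 100% = ciliumless bld1 mutant cells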). The settings on record: Chlamydomonas reinhardtii gravitaxis, OD600 absorbance, 2 days; at 10 µM; stronger effect = higher value.
Assay [11] in a line: blockers of RIG-like receptor reporter activation – cell-based, Sendai virus stimulus, luciferase, 10K MLSCN set, TLR/RLR signaling modifier project, primary screen (AID 602276;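 active means inhibition at or above 50% at 10 µM; inactive means inhibition below 50%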;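 further: firefly luciferase from ISG56 promoter only with Renilla not read in this screen; 0% = Sendai virus plus DMSO and 100% = medium plus DMSO without virus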). The following applies: HEK293 RL24 IRF3 luciferase reporter, at 10 µM, stronger effect = higher value.
Assay [12] in a line: TLR3 IRF3 reporter activation blockers – cell-based, poly I:C stimulus, luciferase, 10K MLSCN set, primary screen (AID 602277;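 active means inhibition of the reporter signal at or above 50%; inactive means inhibition below 50%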). The following applies: HEK293-TLR3 RL24 IRF3 luciferase reporter, at 10 µM, stronger effect = higher value.
Where [13] appears, read: measured here: cell density z-score.
Setting [14] is: measured here: nuclear c-Myc green intensity z-score.
[15] abbreviates: measured here: nuclear pErk red intensity z-score, stronger effect = higher value.

Active and inactive are the calls of the source.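 How the source made its calls, unless noted: active means compounds giving at least 50% inhibition in the cell-based MKP-3 phosphatase rescue imaging test; inactive means the rest.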

Voltage-gated potassium channel subunit beta-2 (Rattus norvegicus), sequence (P62483 whole entry, looked up): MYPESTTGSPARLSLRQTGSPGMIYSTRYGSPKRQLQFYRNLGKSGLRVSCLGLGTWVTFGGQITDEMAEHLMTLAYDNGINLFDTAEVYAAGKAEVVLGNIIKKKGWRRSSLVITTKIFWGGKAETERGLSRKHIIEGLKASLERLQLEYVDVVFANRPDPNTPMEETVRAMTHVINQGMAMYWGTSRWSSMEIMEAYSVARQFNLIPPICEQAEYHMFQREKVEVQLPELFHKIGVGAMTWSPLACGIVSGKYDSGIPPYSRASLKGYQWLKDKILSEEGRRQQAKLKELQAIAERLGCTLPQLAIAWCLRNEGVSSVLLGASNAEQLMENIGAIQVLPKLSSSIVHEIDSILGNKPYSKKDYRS
Alpha-2C adrenergic receptor (Homo sapiens), sequence (P18825 whole entry, looked up): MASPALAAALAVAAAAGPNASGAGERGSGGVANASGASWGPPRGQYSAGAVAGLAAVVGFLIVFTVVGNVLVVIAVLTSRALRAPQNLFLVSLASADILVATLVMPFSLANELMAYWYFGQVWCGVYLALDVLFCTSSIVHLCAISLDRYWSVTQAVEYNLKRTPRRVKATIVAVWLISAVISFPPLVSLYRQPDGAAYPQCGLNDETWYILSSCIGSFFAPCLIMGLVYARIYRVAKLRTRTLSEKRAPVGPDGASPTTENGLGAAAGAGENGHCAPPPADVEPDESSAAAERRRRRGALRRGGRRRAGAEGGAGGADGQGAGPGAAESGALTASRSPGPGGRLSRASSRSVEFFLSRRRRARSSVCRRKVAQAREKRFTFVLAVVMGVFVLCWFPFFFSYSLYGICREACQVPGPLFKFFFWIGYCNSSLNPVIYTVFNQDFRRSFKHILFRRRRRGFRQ

With `CCN(CC)c1ccc2c(C)c(-c3ccc(N)cc3)c(=O)oc2c1`, the cell count in assay [1] was 446. Also, the inhibition is -5% (inactive) in assay [1]; 25% (inactive) in [3]; -4.78% (inactive) in assay [5]; 55.8% (active) in assay [10]; -44% (inactive) in assay [11]; -91% (inactive) in assay [12]. Besides, in assay [2], the inhibition of aggregation is 6.3% (inactive). Also, the nuclei count in assay [2] is 98.2%; in assay [3], 149%. The results for the z-score in assay [4] (setting [13]), in [4] (setting [14]) and in [4] (setting [15]) were 0.788, 0.208 and -0.594, respectively. Besides, the fluorescence slope in assay [6] is -0.133 (active). In addition, the NADPH fluorescence slope in assay [7] was 0 (inactive). In addition, in [8], the slope is 0.00526 (inactive). Besides, the call in [9] was inactive.
On to `CCCCCCCCNC(C)C(O)c1ccc(SC(C)C)cc1` (configuration not stated), for which the cell count in [1] amounted to 561. Besides, the inhibition is -16% (inactive) in [1]; -40.8% (inactive) in assay [3]; 25.1% (inactive) in assay [5]; 151% (active) in assay [10]; 19.5% (inactive) in assay [11]; -3.66% (inactive) in assay [12]. Moreover, the inhibition of aggregation in assay [2] is -10.4% (inactive). Moreover, the nuclei count in assay [2] is 105%; in assay [3], 112%. Besides, the z-score in [4] (setting [13]) is 1.06; in assay [4] (setting [14]) it was -0.321; in assay [4] (setting [15]), -0.268. The fluorescence slope in assay [6] is -0.477 (inactive). Also, the NADPH fluorescence slope in [7] was -6.9e-05 (inactive). In addition, in [8], the slope is 0.00365 (inactive). The call in assay [9] was inactive.
`CN(C=C1C(=O)CC(C)(C)CC1=O)CCN1CCNCC1`: the cell count in assay [1] was determined as 624. Further, the inhibition in assay [1] was -4.9% (inactive); in assay [3], -43.7% (inactive); in assay [5], -1.98% (inactive); in assay [10], 6.8% (inactive); in assay [11], 14.6% (inactive); in assay [12] it was 16.6% (inactive). For the same compound, in [2], the inhibition of aggregation was -3.7% (inactive). In addition, the nuclei count was 97.1% in assay [2] and 121% in [3]. Moreover, the figures for the z-score in assay [4] (setting [13]), in assay [4] (setting [14]) and in assay [4] (setting [15]) were -0.672, -0.802 and 1.89, respectively. Besides, the fluorescence slope in assay [6] was -0.519 (inactive). Also, the NADPH fluorescence slope in [7] was -5.2e-05 (inactive). In assay [8], the slope was 0.00485 (inactive). Also, the compound was classed as inactive in [9].
On to `COc1cccc(-c2nnc3sc(C4CCCCC4)nn23)c1`, for which the cell count in assay [1] was 569. The inhibition was -0.9% (inactive) in [1]; -37.4% (inactive) in assay [3]; -13.3% (inactive) in assay [5]; 112% (active) in assay [10]; 28.7% (inactive) in assay [11]; 10.1% (inactive) in [12]. In addition, the inhibition of aggregation in assay [2] was 42.2% (active). The nuclei count stood at 66.9% in [2] and 130% in assay [3]. For the same compound, the results for the z-score in assay [4] (setting [13]), in assay [4] (setting [14]) and in assay [4] (setting [15]) were 0.451, 0.807 and -1.36, respectively. Further, the fluorescence slope in [6] is -0.418 (inactive). Also, in assay [7], the NADPH fluorescence slope is -0.000116 (inactive). Also, the slope in assay [8] was 0.00489 (inactive). Moreover, the compound was called inactive in [9].
Consider `Cc1ccc(-n2nc3cc(Cl)c(NC(=O)c4ccco4)cc3n2)cc1`, for which the cell count in assay [1] came to 566. In addition, the inhibition in [1] is -2.6% (inactive); in assay [3] it was -52% (inactive); in assay [5], -0.674% (inactive); in assay [10] it was 6.11% (inactive); in assay [11] it was -16.5% (inactive); in assay [12], -49.9% (inactive). In addition, the inhibition of aggregation in [2] is -7.2% (inactive). The results for the nuclei count in assay [2] and in [3] were 112% and 137%, respectively. Moreover, the results for the z-score in [4] (setting [13]), in [4] (setting [14]) and in [4] (setting [15]) were -0.552, 1.17 and -0.609, respectively. In assay [6], the fluorescence slope was -0.459 (inactive). The NADPH fluorescence slope in assay [7] is -5.2e-05 (inactive). The slope in [8] was 0.00706 (inactive). For the same compound, the outcome in assay [9] was inactive.
For the compound `CCSc1nc(N)c(C#N)c(-c2ccccc2Cl)c1C#N`, in assay [1], the cell count amounted to 494. Moreover, the inhibition in assay [1] is -3.2% (inactive); in assay [3] it was -29% (inactive); in assay [5] it was -5.89% (inactive); in assay [10] it was -6.34% (inactive); in assay [11], -0.977% (inactive); in [12] it was 7.05% (inactive). Besides, the inhibition of aggregation in assay [2] was 25.1% (inactive). The figures for the nuclei count in assay [2] and in assay [3] were 71.7% and 107%, respectively. Further, the results for the z-score in assay [4] (setting [13]), in assay [4] (setting [14]) and in [4] (setting [15]) were -2.31, 3.1 and 0.136, respectively. The fluorescence slope in assay [6] was -0.473 (inactive). The NADPH fluorescence slope in [7] is -0.000189 (inactive). For the same compound, the slope in assay [8] was 0.00512 (inactive). In addition, the result in assay [9] was inactive.

The inhibition is the relative decrease from the control value, in per cent.

(Values after PubChem BioAssay.)
